Screening data: PubChem, Sanford-Burnham Center for Chemical Genomics
Compounds with a hit are over-represented: about 3.2% of the library has one in this group of screens.
aDG glyco act: activators of alpha-DG glycosylation, primary screen, uHTS, Pro5-aDG cells, AlphaScreen; alpha-DG glycosylation AlphaScreen (IIH6); 0% Pro5, 100% B10-LARGE cell signal; AID 624168, 2012; activation, % at 10 µM; 360,000 tested, 0.22% active;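 active = activation of at least 8% versus controls, or a plate z-score of at least 8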;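 also: Pro5 are CHO cells carrying HIG-tagged alpha-DG that lacks glycosylation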
FAS TE block: FAS thioesterase domain inhibitors, primary screen, biochemical, fluorescence intensity, uHTS; recombinant FAS-TE, OMFH fluorogenic substrate, fluorescence endpoint; inhibition, % at 15 µM; Fatty acid synthase (Homo sapiens), P49327; 360,000 tested, 0.67% active;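 active = compounds whose normalised, plate-corrected inhibition of enzyme fluorescence in the single-dose primary screen is 50% or more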
CRFBP-R2 agonist: agonists of CRF-BP/CRF-R2 complex, primary screen, cell-based, HEK293, calcium dye fluorescence, uHTS; activation, % at 13.2 µM; calcium dye fluorescence (FLIPR); percent of saturating CRF peptide response; 350,000 tested, 0.46% active;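 active = activation of at least 50%, plus an integration ratio under a set limit after plate pattern correction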
CRFBP-R2 block: antagonists of CRF-BP/CRF-R2 complex, primary screen, cell-based, HEK293, calcium dye fluorescence, uHTS | CRF-induced calcium fluorescence | inhibition, % at 11.8 µM | 350,000 tested, 0.59% active;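 active = inhibition of the ligand-induced calcium signal above about 50% at the single tested concentration, limit read from the data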
H9c2 protect: cardioprotection against H2O2-induced cell death, primary screen, uHTS, H9c2 cells, ATPLite luminescence; 360,000 tested, 0.63% active; protection from H2O2 cell death, % at 20 µM; H9c2 cardiomyocytes, H2O2 injury protection, 2 h;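 active = compounds giving at least 50% protection of heart cells from peroxide-induced death in the single-dose screen, raw or plate-pattern-corrected value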
PfG6PD inh: PfG6PD enzyme inhibitors, primary screen, biochemical, fluorescence intensity, uHTS. PfGluPho enzyme, NADPH resazurin-diaphorase fluorescence. 350,000 tested, 0.78% active. inhibition, % at 20 µM. glucose-6-phosphate dehydrogenase-6-phosphogluconolactonase (Plasmodium falciparum 3D7);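 active = inhibition reaching at least a set limit at 20 µM in the primary screen, cut at about 59% in these data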
aDG glyco conf: alpha-DG glycosylation enhancers, retest, confirmation, single concentration, Pro5-aDG cells | shares compounds with aDG glyco act | IIH6 AlphaLISA; scaled to LARGE-overexpressing B10 cells as 100% | activation, % at 10 µM (by protocol) | 600 tested, 17% active | AID 651671, 2012;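 active = activation of at least 7% in one or more replicates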;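 also: cells exposed to compound for two days before detection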
Numbers stand for hits; – = inactive; · = not tested or not shown.

SMILES	aDG glyco act	FAS TE block	CRFBP-R2 agonist	CRFBP-R2 block	H9c2 protect	PfG6PD inh	aDG glyco conf
Cc1cc(-c2csc(NC(=O)c3cccc(S(=O)(=O)N(C)C)c3)n2)c(C)n1-c1ccccc1	11	–	–	–	–	–	–
CCOc1cc(/C=N/NC(=O)c2ccc(N(C)S(=O)(=O)c3ccccc3)cc2)ccc1OC	2.4	–	–	–	–	–	–
COc1ccc(-c2cc(N3CCN(CCO)CC3)n3nccc3n2)cc1	–	–	·	·	–	·	·
CN(C)c1nc(Oc2ccc(=O)n(C)n2)nc(N2CCOCC2)n1	6.9	–	–	–	–	–	–
Cn1nc([N+](=O)[O-])nc1Oc1ccccc1	–	–	–	–	–	–	·
COc1cccc(N=C2CC(C)(C)CC(=O)/C2=C(/O)c2ccccc2)c1	–	–	–	–	–	–	·
CCOC(=O)c1ccc(NC(=S)N2CCN(C)CC2)cc1	6.9	–	–	–	–	–	–
O=C(COC(=O)c1cc([N+](=O)[O-])ccc1NCCO)c1ccc(Cl)cc1	–	–	–	–	–	–	·
CCN(c1ccccc1)c1nc(=O)c2cccnc2s1	–	–	–	–	–	–	·
CC[C@]12c3[nH]c4ccc(Cl)cc4c3CCN1C(=O)[C@@H](CC(=O)NCCc1ccccn1)C[C@@H]2C(=O)N1CCN(C(=O)C2CC2)CC1	7.9	–	–	–	–	–	–
CC(=O)NNC(=S)NC(=O)c1ccc(C)cc1	–	–	–	–	–	–	·
CN1CCN(S(=O)(=O)c2cccc(C(=O)Nc3nc(-c4ccccc4)cs3)c2)CC1	–	–	–	–	–	–	·
CCS(=O)(=O)c1nc(S(=O)(=O)c2ccc(Cl)cc2)c(NCc2ccccn2)s1	–	–	–	–	–	–	·
COC(=O)c1c(NC(=O)CSc2nnc(-c3ccco3)n2C)sc(C)c1C	6.1	–	–	–	–	–	–
O=C(OCC(=O)N1CCN(Cc2ccccc2)CC1)c1cc(Cl)ccc1[N+](=O)[O-]	–	–	–	–	–	–	·
O=C(COc1ccc2ccc(=O)oc2c1)N1CCN(C(=O)C2COc3ccccc3O2)CC1 (stereo unspecified)	7.8	–	–	–	–	–	–
CC1(C)CC(=O)C=C(c2ccccc2-c2ccc(S(C)(=O)=O)cc2)C1=O	5.6	–	–	–	–	–	–
Cc1ccc(S(=O)(=O)N2CCN(C(=O)COC(=O)CCOc3ccccc3)CC2)c(C)c1	–	–	–	–	–	–	·
Cc1nn(C)c(C(=O)NCc2ccc(Cl)cc2)c1Cl	4.9	–	–	–	–	–	–
C[C@H]1CN([C@@H](C)CO)C(=O)Cc2cc(NC(=O)CCC(F)(F)F)ccc2O[C@H]1CN(C)Cc1ccc(-c2ccccc2)cc1	5.7	–	–	–	–	–	–
O=C(/C=C/c1cccc(O)c1)c1cccnc1	–	–	–	–	–	–	·
C#Cc1cccc(NC(=O)CSc2nnc(-c3ccc(C(F)(F)F)cn3)o2)c1	3.5	–	–	–	–	–	–
O=C(COc1ccc2c3c(c(=O)oc2c1)CCCC3)NCc1cccnc1	7.0	–	–	–	–	–	–
CC1(NC(=O)Nc2cc([N+](=O)[O-])ccc2O)CCS(=O)(=O)C1 (stereo unspecified)	6.9	–	–	–	–	–	–
O=C(Nc1ccccc1Cl)c1ccccc1Cc1ccccc1	–	–	–	–	–	–	·
SMILES	aDG glyco act	FAS TE block	CRFBP-R2 agonist	CRFBP-R2 block	H9c2 protect	PfG6PD inh	aDG glyco conf
Cc1nc2sccn2c(=O)c1S(=O)(=O)NCc1ccccc1Cl	10.1	–	–	–	–	–	–
O=C(O)c1cccc2c1C(=O)c1ccccc1C2=O	–	–	–	–	–	–	·
CCN1C(=O)[C@H]2[C@@H](c3ccc(-c4ccc(Cl)c(Cl)c4)cc3)N[C@@](CC(C)C)(C(=O)OC)[C@H]2C1=O	–	–	–	–	–	–	·
Cc1cc2ccccn2c1C(=O)c1ccc([N+](=O)[O-])o1	–	–	–	–	–	–	·
CCOC(=O)c1sc(NC(=O)CSc2nnc(-c3ccco3)n2CC)c(C(=O)OCC)c1C	–	–	–	–	–	–	·
CCOC(=O)C(/C(N)=N/C(=O)Nc1ccccc1)=C(\C)O	2.9	–	–	–	–	–	–
COc1ccccc1C(=O)COC(=O)CNS(=O)(=O)c1ccc(C)cc1	–	–	–	–	–	–	·
N#Cc1ccccc1Cn1c(=O)n(-c2ccc(CC(=O)NCc3ccco3)cc2)c(=O)c2sccc21	10	–	–	–	–	–	–
CCS(=O)(=O)N1CCCC(C(=O)c2ccc(OC)cc2C)C1 (stereo unspecified)	25	–	–	–	–	–	–
CC(C#N)(NC(=O)CN1CCN(S(=O)(=O)c2cccc(F)c2)CC1)C1CC1 (stereo unspecified)	–	–	–	–	–	–	·
CN1CCc2cc3c(c4c2[C@H]1[C@H](O)c1ccccc1-4)OCO3	–	–	–	–	–	–	·
COc1ccc(C(=O)C2CCCN(S(=O)(=O)c3ccccc3F)C2)c(C)c1 (stereo unspecified)	–	–	–	–	–	–	·
COc1ccc(/C=N/NC(=O)c2ccn[nH]2)cc1CSc1ccccn1	–	–	–	–	–	–	·
c1ccc(CN2CCN(c3nc4ccccc4n4cnnc34)CC2)cc1	–	–	–	–	–	–	·
CN1CCN(S(=O)(=O)c2ccc(N(C)Cc3ccc(C(F)(F)F)cc3)c([N+](=O)[O-])c2)CC1	5.8	–	–	–	–	–	–
COC(=O)[C@@]1(C)[C@H]2C(=O)N(Cc3ccccc3)C(=O)[C@H]2[C@H]2CN=C(SCc3ccc(C#N)cc3)N21	5.6	–	–	–	–	–	–
COc1cc(NC(=S)N2CCN(S(=O)(=O)c3ccc(F)cc3)CC2)cc(OC)c1	14	–	–	–	–	–	–
Cc1nn(-c2ccccc2)nc1CNC(=O)C1CCC1	–	–	–	–	–	–	·
CCN(CC)C(=O)NCc1c(C)cc(C)cc1C	47	–	–	–	–	–	–
COCCCNC(=O)CC1C(=O)N(Cc2ccccc2)C(C)c2nc3ccccc3n21 (stereo unspecified)	–	–	–	–	–	–	·
